Shown are actives, neighbours in structure and some others; about 2.9% of the full set was active somewhere.
TSHR antagonist: human thyrotropin receptor antagonism; P16473; AID 504810; TSHR-expressing cells, TSH-stimulated cAMP HTRF, 2 h; stronger effect = lower value; activity change, negative = inhibition, % at 11.5 µM; actives 0.2% (n = 330,000);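 active = activity change below a set negative limit, meaning inhibition stronger than a set level, cut at about -70% in these data; inconclusive = activity change between two set negative limits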
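Freshly harvested TSHR cells receive pin-tooled compound, then EC80 TSH at 4nM final. After 2 hours at 37 deg C, antibody in lysis buffer and cAMP-d2 are added; 30 minutes at ambient temperature precede the HTRF read.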
DRD3 antagonist: D3 dopamine receptor (human) antagonism; actives 2.5% (n = 360,000); max response, negative = inhibition, %; D3R cells, DiscoveRx beta-arrestin luminescence, antagonist mode; stronger effect = lower value; P35462; in the data active = max response below about -50%; inconclusive = no clear call, values can overlap the other calls
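Cells expressing the human receptor were seeded at 1500 cells/well, incubated overnight at 37 degrees C in 5% CO2, then exposed to library compounds with dopamine controls for 90 minutes at 37 degrees C before luminescent detection.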
B2AR arrestin: agonists driving beta-arrestin recruitment to human beta2-adrenergic receptor; P07550; beta-arrestin recruitment to beta2AR, cell-based reporter; Potency, µM (series often up to 46.1 µM), actives largely listed as activators; actives 0.02% (n = 330,000); AID 492947; active = well fitted activation curve with a large enough effect; inconclusive = small, poorly fitted or top-dose-only effect; also: nearly all actives have a fitted effect of over 65% in size
Target sequence (P07550 whole entry, looked up): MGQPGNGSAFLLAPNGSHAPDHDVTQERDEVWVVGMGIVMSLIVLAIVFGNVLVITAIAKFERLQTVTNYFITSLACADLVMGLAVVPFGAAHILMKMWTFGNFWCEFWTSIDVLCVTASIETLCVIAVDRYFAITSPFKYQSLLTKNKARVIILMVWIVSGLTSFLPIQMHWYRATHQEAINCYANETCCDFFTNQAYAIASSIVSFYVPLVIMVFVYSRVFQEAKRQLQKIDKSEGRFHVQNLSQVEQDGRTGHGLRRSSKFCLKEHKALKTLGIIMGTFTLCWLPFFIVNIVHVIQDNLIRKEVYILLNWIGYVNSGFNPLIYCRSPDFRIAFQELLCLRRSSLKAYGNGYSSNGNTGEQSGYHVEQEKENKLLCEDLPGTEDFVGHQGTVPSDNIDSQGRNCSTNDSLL
DRD3 agonist: D3 dopamine receptor (human) agonism. D3R DiscoveRx beta-arrestin cells, luminescence, 90 min. max activation, %. actives 0.58% (n = 410,000); in the data active = max activation above about 30%
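Agonist mode: compounds and dopamine controls were applied to plated cells for 90 min at 37 degrees C after an overnight attachment at 1500 cells/well. Luminescent read-out followed 30 - 60 minutes at room temperature with DiscoveRx detection reagent.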
Numbers stand for hits; – = inactive; ? = inconclusive; · = no result shown.

SMILES | TSHR antagonist | DRD3 antagonist | B2AR arrestin | DRD3 agonist
O=C(Cc1ccc(Cl)cc1)Nc1nnc2n1CCS2 | · | · | · | –
O=C1CCN(Cc2ccccc2)CCN1[C@H](CSc1ccccc1)Cc1ccccc1 | – | – | – | –
CC(C)c1cc(C(N)=O)c(NC(=O)C2CCC2)s1 | – | – | – | 37
Cc1cccc(CC(=O)NCc2nc3cccnc3n2Cc2ccc(F)cc2)c1 | · | · | · | –
CC/C(=C(\c1ccc(O)cc1)c1ccc(OCCN(C)C)cc1)c1ccccc1 | – | – | – | –
COc1cccc(OCC(O)CN2CCN(c3ccccn3)CC2)c1 (stereo not given) | – | ? | – | 34.7
COc1ccc(C)c2sc(N(CCN(C)C)C(=O)/C=C/c3cccs3)nc12 | – | -55 | – | –
COc1cccc(CN2CCN(c3cccc(C(F)(F)F)c3)CC2)c1OC | – | -73.4 | – | –
Cc1cccn2c(=O)c(C=NCc3ccccc3)c(NCCO)nc12 | – | -71.8 | – | –
CCCCN1C(=N)N([C@@H](CCC)CN2CCC[C@H]2CN2C(N)=NC[C@@H]2Cc2ccccc2)C[C@H]1Cc1ccccc1 | – | -79 | – | –
CCOC(=O)c1cnc2cc(-c3ccc(OCC)cc3)nn2c1-c1ccccc1 | · | · | · | 35.6
S=C(Nc1ccccc1)Nc1cccc(Cl)c1Cl | – | – | – | –
C(=C\c1ccccc1)/CN1CCN(C(c2cc3ccccc3o2)c2nnnn2C2CCCCC2)CC1 (stereo not given) | · | -76.5 | · | –
Cc1cccc(NC(=O)/C=C/c2ccc([N+](=O)[O-])s2)c1 | – | ? | ? | –
Cc1oc(C)c2c(=O)ccc3c(c12)OC(N)=C(C#N)C3c1ccccc1 (stereo not given) | – | – | – | –
Oc1c(C(Nc2ccccn2)c2ccccn2)ccc2cccnc12 (stereo not given) | – | – | ? | –
COc1ccc(C(CNC(=O)c2ccco2)N2CCCCC2)cc1 (stereo not given) | – | – | – | –
Clc1ccc(OCCCCN2CCCCC2)cc1 | – | -61.7 | – | –
O=C(CN1CCC(n2nnc3ccccc32)CC1)Nc1ccc2c(c1)CCC2 | – | -65 | – | –
CCCC(C)(C)C(=O)N1CCC1(C)C(=O)Nc1cccc(OC)c1 (stereo not given) | · | – | · | –
CCCNc1ccc(S(=O)(=O)N(CC)CC)cn1 | – | – | – | –
Cc1ccc2c(c1)C(=O)OC(C(=O)Nc1ncc(Cc3ccc(C(C)C)cc3)s1)C2 (stereo not given) | · | · | · | –
Cc1ccc(-c2noc(C3CCCN(C(=O)c4c(F)cccc4F)C3)n2)cc1 (stereo not given) | – | -70 | – | –
COC(=O)c1sc(N2C(=O)c3oc4ccc(C)cc4c(=O)c3C2c2ccc(OC)cc2)nc1C (stereo not given) | · | · | · | –
Cc1ccc(S(=O)(=O)N2CCOCC2)cc1NC(=O)CNCc1ccccn1 | – | – | – | 51.8
SMILES | TSHR antagonist | DRD3 antagonist | B2AR arrestin | DRD3 agonist
Cc1ccc(S(=O)(=O)c2nc(-c3ccccc3Cl)oc2NCCCN2CCOCC2)cc1 | – | -53 | – | –
COc1cccc(CN2CCC(C)(Oc3cccc(Cl)c3)C2)c1OC (stereo not given) | · | ? | · | –
O=C(c1ccc(Cn2cc(Br)cn2)o1)n1cccn1 | – | -51.7 | – | –
Clc1ccc(Cl)c(-c2ccc(/C=N/c3ncn[nH]3)o2)c1 | – | – | – | 32.1
O=c1[nH]c(Nc2ccccc2)cc2cc(Br)ccc12 | · | – | · | –
O=C(CC(c1cccs1)N1Cc2ccccc2C1=O)Nc1ccccc1 (stereo not given) | · | · | · | –
OC(COc1ccc(CNCc2cccnc2)cc1)CN1CCc2ccccc2C1 (stereo not given) | – | -103.3 | – | –
COc1ccc(OC)c(NC(=O)CCc2c(C)nn(-c3ccc(N4CCCC4)nn3)c2C)c1 | · | · | · | –
Cc1onc(-c2ccccc2)c1C(=O)Nc1sc2c(c1C#N)CCC(C)C2 (stereo not given) | – | – | – | 32
O=C(CCN1CCN(c2ccccc2F)CC1)Nc1cccc(F)c1 | – | -63 | – | –
COc1ccc(S(=O)(=O)N2CCN(CCOc3ccc(Br)cc3)CC2)cc1OC | – | – | – | –
CCOCCc1nn2c(=O)cc(COC(=O)c3ccccc3NC(=O)c3cccs3)nc2s1 | · | · | · | –
O=C(Oc1ccc(N2C(=O)CCC2=O)cc1)c1ccccc1Cl | – | – | – | –
COC(=O)Cc1ccc(NC(=S)N2CCN(c3cccc(O)c3)CC2)cc1 | – | – | – | 32
c1ccc(CNc2c3ccccc3nc3ccccc23)cc1 | – | – | – | –
CCN(CC)c1ccc(CN(C(=O)c2cc(=O)c3ccccc3o2)C2CCS(=O)(=O)C2)cc1 (stereo not given) | · | · | · | –
CCOc1ccc(NC(=O)CCc2c(C)nc3cc(-c4ccc(Cl)cc4)nn3c2C)cc1 | · | · | · | –
O=C(Cn1nc(CNc2ccc(Cl)cc2)[n+]2c1CCCCC2)c1ccccc1 | – | – | – | –
